Assay outcomes: PubChem, National Center for Advancing Translational Sciences (NCATS)
Pf growth 48h: P. falciparum growth inhibition at 48 hours (one generation); P. falciparum luciferase growth in erythrocytes, 48 h; 5.9% of 310,000 active; Potency, µM (series often up to 28.7 µM), inactives show top-dose activity change, negative = inhibition, usual class: inhibitors; also: % is scaled to controls: 0 for no effect and ±100 for the full control effect
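Parasite viability was followed by luminescence of a genomically integrated firefly luciferase. Cultures held 0.1% parasitemia at 2% hematocrit (final), incubated under 5% CO2 at 37 C.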
SARS PLP yeast: inhibitors of SARS-CoV papain-like protease in yeast | S. cerevisiae expressing SARS-CoV PLpro, growth rescue | Potency, µM (titrated, usually from 32.9 µM), without a hit: at the top dose activity, positive = growth rescue, hits mostly activators | 0.19% of 330,000 active | AID 485353; calls by dose curve; also: 0% is about no effect; nearly all actives have a fitted effect of over 55% in size
AMA1-RON2 inh: disrupts binding of P. falciparum AMA1 to RON2. 0.2% of 360,000 active. AlphaScreen AMA1-biotinylated RON2 peptide binding. AID 720542. Potency, µM (titrated, usually from 58.2 µM), without a hit: at the top dose activity change, negative = inhibition, most hits filed as inhibitors;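 also: 0% = vehicle wells and -100% = peptide control; nearly all actives have a fitted effect of over 45% in size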
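AMA1 (3D7) with his tag at 25 nM final met compounds first, then biotinylated RON2 peptide at 25 nM; detection used donor plus acceptor beads, 10 µg/mL apiece, read by AlphaScreen after 30 min at room temperature.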
Pf growth 96h: inhibits malaria parasite growth, 96 h; P. falciparum luciferase reporter growth, 96 h; Potency, µM (highest dose often 28.7 µM), for the others: top-dose activity change, negative = inhibition, usual class: inhibitors; 6.9% of 320,000 active; also: % is scaled to controls: 0 for no effect and ±100 for the full control effect
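96 h incubation, 37 C, 5% CO2, of luciferase-reporter P. falciparum-infected RBCs (2% hematocrit, 0.05% parasitemia final) with test compounds; endpoint luminescence.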
The depositor's hits bear a star. A selection: hits, their analogues and other compounds. The true share with any hit is near 9.4%. Unless noted, calls follow the shape of the dose curve; as a rule, active = well fitted curve in the direction sought with a large enough effect; inconclusive = small, poorly fitted or top-dose-only effect, or another doubt; inactive = no such curve, though single readings can be large; an effect the other way counts as inactive or inconclusive. Potency is read from the fitted curve at half-maximal effect.

Results for COc1ccc(-c2cc(N3C(=O)Nc4ccccc4N3O)n[nH]2)cc1OC ?
Pf growth 48h: 12%; SARS PLP yeast: 12%; AMA1-RON2 inh: -11%; Pf growth 96h: 10%

Results for COc1ccc(OC)c(S(=O)(=O)NCCC2=CCCCC2)c1 ?
Pf growth 48h: -20%; SARS PLP yeast: -15%; AMA1-RON2 inh: -3%; Pf growth 96h: 3%

Results for CC(=O)c1ccc(OCC(O)Cn2nnc3ccccc32)cc1 (centres undefined) ?
Pf growth 48h: 7.4µM*; SARS PLP yeast: 4%; AMA1-RON2 inh: 34%; Pf growth 96h: 32%

How did COc1cc(OC)cc(C(=O)NNC(=O)CNC(=O)c2cccs2)c1 do in these assays?
Pf growth 48h: 3%; SARS PLP yeast: 0%; AMA1-RON2 inh: 33%; Pf growth 96h: -18%

How did COc1ccc(N(C)S(=O)(=O)c2ccc3c(c2)CCN3C(=O)C2CC2)c(OC)c1 do in these assays?
Pf growth 48h: -6%; SARS PLP yeast: inconclusive; AMA1-RON2 inh: 1%; Pf growth 96h: 4.1µM*

How did COc1ccc(S(=O)(=O)N2CCCCCC2)cc1N(C)S(=O)(=O)c1ccc(C)cc1 do in these assays?
Pf growth 48h: -19%; SARS PLP yeast: -18%; AMA1-RON2 inh: -14%; Pf growth 96h: 10µM*

How did O=C(Nc1cccc(NC(=O)c2ccc(-c3ccc(Br)cc3)o2)c1)c1ccco1 do in these assays?
Pf growth 48h: 9.3µM*; SARS PLP yeast: -4%; AMA1-RON2 inh: -3%; Pf growth 96h: inconclusive

Results for Cc1[nH]nc2nc(SCC(=O)NCC3CCCO3)n(-c3ccc(Br)cc3)c(=N)c12 (centres undefined) ?
Pf growth 48h: 10µM*; SARS PLP yeast: -2%; AMA1-RON2 inh: 17%; Pf growth 96h: 40%

What do the screens show for `CC(OC(=O)CCc1nc2ccccc2c(=O)[nH]1)C(=O)Nc1ccc2c(c1)OCO2` (centres undefined)?
Pf growth 48h: 51%; SARS PLP yeast: 0%; AMA1-RON2 inh: -7%; Pf growth 96h: 38%

How did COc1ccccc1C1c2ccc3ccccc3c2Oc2ncn(CCCO)c(=N)c21 (centres undefined) do in these assays?
Pf growth 48h: 7.4µM*; SARS PLP yeast: -7%; AMA1-RON2 inh: -17%; Pf growth 96h: 2.6µM*

How did CCC(C)n1c(SCC(=O)Nc2ccc3[nH]c(=O)[nH]c3c2)nc2ccccc2c1=O (centres undefined) do in these assays?
Pf growth 48h: inconclusive; AMA1-RON2 inh: 9%; Pf growth 96h: inconclusive

What do the screens show for `CC(=O)Oc1ccccc1N(C(C)=O)S(=O)(=O)c1ccc(C)cc1`?
Pf growth 48h: 11%; SARS PLP yeast: -4%; AMA1-RON2 inh: -3%; Pf growth 96h: inconclusive

How did O=C1C=C(c2ccc(Cl)cc2)OC2(CCCC2)O1 do in these assays?
Pf growth 48h: inconclusive; SARS PLP yeast: -1%; AMA1-RON2 inh: inconclusive; Pf growth 96h: 13µM*

Results for CCOc1ccc(N2C(=O)C(CC(=O)Nc3ccccc3)N(Cc3ccccn3)C2=S)cc1 (centres undefined) ?
Pf growth 48h: inconclusive; SARS PLP yeast: 4%; AMA1-RON2 inh: 22%; Pf growth 96h: 9.3µM*

What do the screens show for `CCOC(=O)Cn1c2c(c(=N)c3c1CCC3)CCC2`?
Pf growth 48h: 1µM*; SARS PLP yeast: 3%; AMA1-RON2 inh: -7%; Pf growth 96h: 0%

Results for Cn1cnnc1SCC(=O)N1N=C2/C(=C/c3ccco3)CCCC2C1c1ccco1 (centres undefined) ?
Pf growth 48h: inconclusive; SARS PLP yeast: -1%; AMA1-RON2 inh: -9%; Pf growth 96h: 10µM*

Results for COc1ccc2[nH]cc(C(=O)CNc3nc(C)cs3)c2c1 ?
Pf growth 48h: 1.7µM*; SARS PLP yeast: -13%; AMA1-RON2 inh: -1%; Pf growth 96h: 36%

How did CCCOC(=O)Nc1nc2ccccc2o1 do in these assays?
Pf growth 48h: 130%; SARS PLP yeast: -4%; AMA1-RON2 inh: 13%; Pf growth 96h: 126%

What do the screens show for `CCCCn1c(/C=N/Nc2nc3ccccc3[nH]2)nc2ccccc21`?
Pf growth 48h: 1.9µM*; SARS PLP yeast: 13%; AMA1-RON2 inh: 4%; Pf growth 96h: inconclusive

Results for CCc1nnc(NS(=O)(=O)c2ccc(NC(=S)NC(=O)/C=C/c3ccc([N+](=O)[O-])cc3)cc2)s1 ?
Pf growth 48h: -14%; SARS PLP yeast: 2%; AMA1-RON2 inh: -6%; Pf growth 96h: -24%

Results for C=CCn1c(CSc2nnc(-c3ccccc3)n2C)n[nH]c1=S ?
Pf growth 48h: inconclusive; SARS PLP yeast: 0%; AMA1-RON2 inh: 32%; Pf growth 96h: -20%

Results for CCN(CC)c1ccc(NC(=O)c2ccccn2)cc1S(=O)(=O)Nc1ccccc1OC ?
Pf growth 48h: 5.9µM*; SARS PLP yeast: 0%; AMA1-RON2 inh: 5%; Pf growth 96h: 10µM*

Results for Oc1cc(-c2ccncc2)cc2cccnc12 ?
Pf growth 48h: inconclusive; SARS PLP yeast: 4%; Pf growth 96h: 5.2µM*

How did CC(C)CNC(=S)N1CCC(Cc2ccccc2)CC1 do in these assays?
Pf growth 48h: inconclusive; SARS PLP yeast: 24%; AMA1-RON2 inh: 9%; Pf growth 96h: 15µM*

What do the screens show for `O=C1C=C(c2ccc3c(c2)OCO3)C[C@@H](c2ccc3c(c2)OCO3)C1`?
Pf growth 48h: 41%; SARS PLP yeast: 3%; AMA1-RON2 inh: 6%; Pf growth 96h: 35%

Results for Cn1c(C(=O)NCCCN2CCCCCC2)cc2c(=O)n(C)c3ccccc3c21 ?
Pf growth 48h: 3.3µM*; SARS PLP yeast: -3%; AMA1-RON2 inh: -4%; Pf growth 96h: inconclusive

What do the screens show for `CCCCN(C(=O)CCOc1ccc(OCC)cc1)c1c(N)n(Cc2ccccc2)c(=O)[nH]c1=O`?
AMA1-RON2 inh: -13%

How did Cc1noc(C)c1COc1ccc(C(=O)NCC(c2c(F)cccc2Cl)N(C)C)cc1 (centres undefined) do in these assays?
Pf growth 48h: inconclusive; SARS PLP yeast: 4%; AMA1-RON2 inh: -13%; Pf growth 96h: 9.3µM*

How did CCOc1ccc2noc3c2c1C(=O)c1ccccc1-3 do in these assays?
Pf growth 48h: 25%; SARS PLP yeast: -7%; AMA1-RON2 inh: 14%; Pf growth 96h: 60%

How did COCCN(CCOC)S(=O)(=O)c1ccc(C(=O)Nc2nnc(CSC)o2)cc1 do in these assays?
Pf growth 48h: -18%; SARS PLP yeast: 0%; AMA1-RON2 inh: 44%; Pf growth 96h: -13%

How did Cc1ccc(SCc2c(C(=O)N/N=C/c3ccco3)nnn2-c2nonc2N)cc1 do in these assays?
AMA1-RON2 inh: 12%

Results for CCc1ccc(C(=O)NNC(=O)c2ccc3c(=O)n4c(nc3c2)CCC4)cc1 ?
Pf growth 48h: 11%; SARS PLP yeast: 1%; AMA1-RON2 inh: 47%; Pf growth 96h: 27%

How did O=C(c1ccc(-c2ccccc2)cc1)N1CCN(c2ncccn2)CC1 do in these assays?
Pf growth 48h: -7%; SARS PLP yeast: -9%; AMA1-RON2 inh: -14%; Pf growth 96h: 10µM*

What do the screens show for `COc1ccccc1C1CC(c2ccccc2)=NN1C(=S)Nc1ccccc1` (centres undefined)?
Pf growth 48h: 3.3µM*; SARS PLP yeast: -1%; AMA1-RON2 inh: -9%; Pf growth 96h: inconclusive
